Hits are enriched below; roughly 1.4% of the tested compounds scored in any of these assays.
Her2 expr inh: inhibitors of human Her2 kinase expression; P04626; HER2 level % of control, % at 10 µM; SKBR-3 HER2 protein level, AlphaScreen, 18-24 h; hits give low values; 0.69% of 65,000 active;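 active = HER2 level under 5% of the carrier-only control; inconclusive = no clear call, values can overlap the other calls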;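 also: lower value means stronger loss of Her2 protein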
SKBR3 24h inh: SK-BR-3 proliferation inhibitors. SK-BR-3 viability, CellTiter-Glo ATP luminescence, 24 h; hits give low values. viability, % at 10 µM. 0.47% of 41,000 active;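 active = viability at or below the median of all test compounds minus 3 SD, in both replicates if run twice, cut at about 45% in these data; inconclusive = duplicate replicates that disagree with each other; inactive = viability above that cutoff in every replicate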
E coli RNAP: blocks E. coli RNA polymerase transcription. fluorescence transcription assay. inhibition, %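 (tested at 10 µM)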. 0.2% of 62,000 active. AID 559; in the data active = inhibition above about 20%
TNAP act DEA: human TNAP activation, intermediate phosphate acceptor. 64,000 tested, under 10 active. purified TNAP, CDP-star luminescence, 100 mM DEA, 30 min; hits give high values; scale: 0 levamisole-inhibited, 1 vehicle-only enzyme. activation factor at 20 µM. P05186;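 active = activation factor of at least 2 at 20 µM, relative to controls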
Target sequence (P05186 whole entry, looked up): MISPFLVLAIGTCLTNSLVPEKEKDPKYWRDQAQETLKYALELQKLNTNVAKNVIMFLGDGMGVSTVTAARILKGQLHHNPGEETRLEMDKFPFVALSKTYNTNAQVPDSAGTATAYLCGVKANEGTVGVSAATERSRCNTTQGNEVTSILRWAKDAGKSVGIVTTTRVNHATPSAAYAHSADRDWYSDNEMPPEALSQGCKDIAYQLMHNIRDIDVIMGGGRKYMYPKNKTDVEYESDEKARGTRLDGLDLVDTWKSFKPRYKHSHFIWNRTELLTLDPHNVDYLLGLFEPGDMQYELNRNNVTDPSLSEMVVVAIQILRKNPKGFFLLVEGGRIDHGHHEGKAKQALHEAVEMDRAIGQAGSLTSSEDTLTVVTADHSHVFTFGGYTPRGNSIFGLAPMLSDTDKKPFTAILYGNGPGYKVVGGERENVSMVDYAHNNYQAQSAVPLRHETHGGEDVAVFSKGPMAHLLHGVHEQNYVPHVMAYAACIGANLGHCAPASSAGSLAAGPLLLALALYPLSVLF
BAP1 block: human BAP1 deubiquitinase inhibition. 0.48% of 72,000 active. recombinant BAP1, Ub-AMC hydrolysis fluorescence kinetic; hits give low values. calls only at 20 µM. Q92560;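 active = activity remaining at or below 50% of control, provided the compound also passes the data quality filters; inactive = the rest, including low values that fail the filters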
Of the large screens only hits and unclear results are named; the others gave an inactive call.

Cc1ccc(C(=O)Nc2cccc([N+](=O)[O-])c2)cc1S(=O)(=O)N1CCCCC1	none (no result: Her2 expr inh, SKBR3 24h inh, E coli RNAP, TNAP act DEA)
COc1cccc(Cn2c(-c3nonc3N)nc3ccccc32)c1	none
CCCn1c(SCC(=O)Nc2nc3c(s2)CCCC3)nc2c1c(=O)n(C)c(=O)n2C	E coli RNAP 55
CCOC(=O)c1cccc(NC(=O)CNC(=O)C2CCCCC2)c1	none
Cc1ccc(-c2nnn(CC(=O)N(CC(=O)NC3CCCC3)c3cnc4ccccc4c3)n2)o1	none
Cc1ccc(S(=O)(=O)CCC(=O)c2ccc(O)cc2O)cc1	Her2 expr inh -7.3
CCC(C)NC(=O)c1cnn2c1NC(c1ccc3c(c1)OCO3)CC2C(F)(F)F (configuration not stated)	Her2 expr inh -29
CC(C)(C)NC(=O)c1nn2c(c1Cl)NC(c1ccco1)CC2C(F)(F)F (configuration not stated)	none (no result: Her2 expr inh, SKBR3 24h inh, E coli RNAP, TNAP act DEA)
O=C(NCCCc1ccccc1)c1ccncc1	Her2 expr inh -5.5
COc1nc(Nc2ccc(C(C)=O)cc2)nc(OC)n1	E coli RNAP 36
Cn1nc(C(=O)Nc2c(-c3ccccc3)nc3sccn23)c2ccccc2c1=O	Her2 expr inh 1.1 (no result: SKBR3 24h inh, TNAP act DEA)
Cc1cc(C(F)(F)F)c2c(N)c(C(=O)c3ccc(Cl)s3)sc2n1	none (no result: Her2 expr inh, SKBR3 24h inh, E coli RNAP, TNAP act DEA)
C=CCN=C(NC#N)SCc1ccccc1Cl	Her2 expr inh -4.6
Cc1cc(NC(=O)CNC(=O)C2CCCCC2)no1	Her2 expr inh -20 (no result: SKBR3 24h inh)
COc1ccc(CC(=O)Nc2cccc(-c3nnc(-c4cccc(C)c4)o3)c2)cc1OC	Her2 expr inh -0.4, SKBR3 24h inh inconclusive
COC(=O)C1=C(N)Oc2cc(C)n(C)c(=O)c2C1c1ccc(Cl)c(Cl)c1 (configuration not stated)	Her2 expr inh 3.3
CN(C)c1cc(NC(=O)CN2CCOCC2)c2ccccc2n1	BAP1 block active (no result: SKBR3 24h inh)
Nc1c(S(=O)(=O)O)cc(Nc2ccc(Nc3nc(Cl)nc(Nc4ccc(S(=O)(=O)O)cc4)n3)c(S(=O)(=O)O)c2)c2c1C(=O)c1ccccc1C2=O	BAP1 block active (no result: Her2 expr inh, SKBR3 24h inh, E coli RNAP, TNAP act DEA)
O=C(CSc1oc(-c2ccccc2)nc1S(=O)(=O)c1ccc(F)cc1)NCC1CCCO1 (configuration not stated)	Her2 expr inh -21 (no result: BAP1 block)
CCOC(=O)c1c(NC(=O)CSc2nc3c(c(=O)n(C)c(=O)n3C)n2CC)sc(C)c1C	SKBR3 24h inh 44
Cc1cc(C)nc(N2CCC(C(=O)NCc3cccc(C(F)(F)F)c3)CC2)n1	SKBR3 24h inh 40
CC(C)c1cc(NC(=O)c2ccc([N+](=O)[O-])cc2)cc(C(C)C)c1O	none (no result: Her2 expr inh, SKBR3 24h inh, E coli RNAP, TNAP act DEA)
Cc1ccc(S(=O)(=O)CCC(=O)OCC(=O)Nc2cc(C)on2)cc1	none (no result: SKBR3 24h inh)
CCc1ccc(-c2nc(CN3CCC(C(=O)N4CCN(c5ccccc5)CC4)CC3)c(C)o2)cc1	Her2 expr inh -15 (no result: SKBR3 24h inh)
CCCCOC(=O)C1=C(C)N(C)C(=O)NC1c1ccccc1[N+](=O)[O-] (configuration not stated)	none (no result: Her2 expr inh, SKBR3 24h inh, E coli RNAP, TNAP act DEA)
CCCn1c(SCC(=O)Nc2sc(C)c(C)c2C(=O)OC)nc2c1c(=O)n(C)c(=O)n2C	none
CCC(C(=O)NC1CCCC1)N(C(=O)Cn1nnc(-c2ccc(C)o2)n1)c1cnc2ccccc2c1 (configuration not stated)	Her2 expr inh -8.5 (no result: SKBR3 24h inh)
O=C1CSC(c2ccc([N+](=O)[O-])cc2)N1CC12CC3CC(CC(C3)C1)C2 (configuration not stated)	none (no result: Her2 expr inh, SKBR3 24h inh, E coli RNAP, TNAP act DEA)
O=C(CCN1C(=O)c2cccnc2C1=O)NC1CCCCCC1	Her2 expr inh -17
CCn1cnc2cc(NCc3ccc(C)cc3)ccc21	none
Clc1ccccc1OCCCCn1ccnc1	none (no result: SKBR3 24h inh)
Cc1[nH]n2c(=O)cc(C(C)(C)C)nc2c1-c1ccccc1	TNAP act DEA 2
CCCOc1ccccc1C1NC(=O)NC(C)=C1C(=O)OCC1CCCCC1 (configuration not stated)	none (no result: Her2 expr inh, SKBR3 24h inh, E coli RNAP, TNAP act DEA)
N#Cc1c(NC(=O)CSC2=NCCS2)sc2c1CCCC2	none
CCOC(=O)C(C(=O)OCC)c1cc(Br)c2noc3c2c1C(=O)c1ccccc1-3	Her2 expr inh -5.2, SKBR3 24h inh 26 (no result: BAP1 block)
COc1ccc(N2C(=O)CC(Sc3nnc(-c4ccccc4)o3)C2=O)cc1 (configuration not stated)	Her2 expr inh -18 (no result: SKBR3 24h inh)
CCN(CCNC(=O)C1CCN(Cc2nc(-c3cccc(Cl)c3)oc2C)CC1)c1ccccc1	Her2 expr inh -13 (no result: SKBR3 24h inh)
COC(=O)C1=C(C)Nc2ccc(C)cc2S1	none (no result: SKBR3 24h inh)
Cn1c(Cl)nc2ccccc21	none
COc1ccc(Cn2nnnc2CN(Cc2cc3ccc(C)cc3[nH]c2=O)C2CCCC2)cc1	none
CC(C)N1CCC2(CC1)N=C(c1ccc3c(c1)OCO3)CC(c1cc(Cl)ccc1O)N2 (configuration not stated)	Her2 expr inh -18 (no result: SKBR3 24h inh)
Oc1ccc2ccccc2c1C=NCc1cn2ccsc2n1	Her2 expr inh -11 (no result: SKBR3 24h inh)
c1cncc(-c2nnc(-c3cccnc3)nn2)c1	SKBR3 24h inh 35
COc1ccc(C(=O)c2no[n+]([O-])c2C(=O)c2ccc(OC)cc2)cc1	Her2 expr inh -22
Nc1ccc2ncccc2c1N	Her2 expr inh -19
COc1nc(Nc2ccc3c(c2)OCO3)nc(OC)n1	none (no result: SKBR3 24h inh)
CC(C)N(CCC(=O)c1ccc2ccccc2c1)Cc1ccccc1	BAP1 block active (no result: Her2 expr inh, SKBR3 24h inh, E coli RNAP, TNAP act DEA)
CS(=O)(=O)c1ccc(Cl)c(NC(=O)COC(=O)CNC(=O)c2ccc(Br)o2)c1	Her2 expr inh -22 (no result: SKBR3 24h inh)
Cn1c(=O)oc2cc(S(=O)(=O)N3CCOCC3)ccc21	none (no result: SKBR3 24h inh)
Cc1cc(-c2cc(N)n(-c3ccccc3)n2)c(C)n1C1CCCC1	SKBR3 24h inh 43
CCCc1cc(C(=O)Cc2ccc(F)cc2)c(O)cc1O	Her2 expr inh -12, SKBR3 24h inh 16
CCOC(=O)C(NC(C)=O)(N1CCc2ccccc2C1)C(F)(F)F (configuration not stated)	Her2 expr inh -18
Cc1[nH]n2c(=O)cc(C(C)C)nc2c1-c1ccccc1	none (no result: E coli RNAP)
CC(C)Cc1nc2oc3c(N4CCN(CCO)CC4)ncnc3c2c2c1CCCC2	Her2 expr inh -3.6
COC(=O)c1sc(S(=O)(=O)N2CCN(c3ccccc3)CC2)c(C(=O)OC)c1C	Her2 expr inh -30
CCCCC1(O)C(C)C(c2ccccc2)NC(c2ccccc2)C1C (configuration not stated)	none (no result: Her2 expr inh, SKBR3 24h inh, E coli RNAP, TNAP act DEA)
Cn1c(SC2=CS(=O)(=O)c3ccccc32)nc2ccccc21	Her2 expr inh -22
Cc1cc2nnc(SC(C)C#N)n2c2ccccc12 (configuration not stated)	Her2 expr inh -28 (no result: SKBR3 24h inh)
Cc1cc(=O)c2n(Cc3ccccc3Cl)nc[n+]2[nH]1	E coli RNAP 57
O=C(OCc1ccc(-c2ccc(Br)cc2)o1)c1cccc(I)c1	none (no result: Her2 expr inh, SKBR3 24h inh, E coli RNAP, TNAP act DEA)
CC(C)(C)NC(=O)CSc1nc(O)cc(=O)n1-c1ccccc1F	none (no result: BAP1 block)
